± gives the standard deviation.

The subject of this test is OVCAR-3-derived ovarian cancer stem-like cells (spheroids). In words: cell growth relative to untreated control; higher = more growth (less inhibition). The settings on record: 2.29 µM; 96 h. In short, it runs like this: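 OVCAR-3 spheroid-derived stem-like cells were trypsin-dissociated, seeded at 50,000 cells/mL in stem cell medium in ultra-low attachment 96-well plates and preincubated 24 h. Compounds were then added at 2.29 uM for 96 h at 37°C, 5% CO2, in 4 replicate wells. Viability was read as TOX8 resazurin fluorescence (ex 560/em 590 nm) after 4 h. Percent growth was calculated relative to untreated wells after blank subtraction and Grubbs outlier removal.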
In the case of `O=C1Nc2c(Cl)cc(Cl)cc2C1=O`, the cell growth came to 22.4 ± 13%.

As for `C=C(C)[C@@H]1CC[C@]2(CO)CC[C@]3(C)[C@H](CC[C@@H]4[C@@]5(C)CC[C@H](O)C(C)(C)[C@@H]5CC[C@]43C)[C@@H]12`, the cell growth worked out at 90 ± 24%. As to `CCC1CN2CCc3cc(OC)c(OC)cc3C2CC1CC1c2cc(OC)c(OC)cc2CCN1C(=O)C1CCCN1C(=O)OCc1ccccc1` (stereo not given), the cell growth stood at 122 ± 21%.

Molecule `O=S1(=O)CCN(c2ccccc2CC(c2c[nH]c3ccccc23)c2c[nH]c3ccccc23)CC1` showed a cell growth of 104 ± 24%.

The molecule `N#CC1(C#N)C2C=CC(c3coc4cccc2c34)C1(C#N)C#N` (stereo not given) yielded a cell growth of 20.9 ± 5.5%. For the molecule `COc1cc2c(cc1Oc1ccc(OC)c3c1CC1c4c(cc(OC)c(OC)c4-3)CCN1C)CC1c3c(cc(OC)c(OC)c3-2)CCN1C` (stereo not given), the cell growth was found to be 101 ± 11%. `Nc1ccccc1C(=O)NC(=O)Nc1ccc(Oc2ncc(Br)cn2)c(Cl)c1` gave a cell growth of 61.6 ± 21%.

In the case of `O=S1(=O)OCCOS(=O)(=O)C1Cc1ccccc1`, the cell growth was found to be 93.4 ± 15%. `CC(=O)N(C)c1ccc(Nc2cc(C)[nH]c3ccc4ncnc4c23)cc1` registered a cell growth of 81.9 ± 23%.

On to `CC[C@@]1(O)C[C@H](O[C@H]2C[C@H](N(C)C)[C@H](O[C@H]3C[C@H](O)[C@H](O[C@H]4C[C@H](O)[C@H](O)[C@H](C)O4)[C@H](C)O3)[C@H](C)O2)c2c(cc3c(c2O)C(=O)c2c(O)ccc(O)c2C3=O)[C@H]1C(=O)OC`, for which the cell growth worked out at 78.9 ± 26%. In the case of `CCN(CC)CCNC(=O)c1nn(-c2ccc(Cl)cc2)c2c1CCc1cc(OC)ccc1-2`, the cell growth is 79.1 ± 11%.

Regarding `COc1cc2c(c(OC)c1OC)-c1ccc(OC)c(=O)cc1[C@@H](NC(=O)c1ccccc1)CC2`, the cell growth stood at 30.8 ± 5.6%. `CCOC(=O)CCn1ncc(Cl)c(Cl)c1=O` showed a cell growth of 74.8 ± 21%. `COc1ccccc1Cc1nc(-c2ccccc2)nn(C2OC(COC(C)=O)C(OC(C)=O)C(OC(C)=O)C2OC(C)=O)c1=S` (stereo not given) had a cell growth of 97.5 ± 16%. For the molecule `CC(/C=C/C(O)=C1/C(=O)CNC1=O)=C\[C@@H](C)[C@H]1O[C@]2(C)O[C@@H](C(=O)[C@@H]3O[C@@]32C)[C@@H]1C`, the cell growth came out at 60.3 ± 14%. The molecule `Nc1ccc2c(c1)CN1C(=O)c3ccccc3C1=N2` had a cell growth of 72.9 ± 5.6%. For `O=NN(CCCl)C(=O)NCc1ccc[n+]([O-])c1`, the cell growth worked out at 76.9 ± 13%. Turning to `Clc1ccc(-c2c(C3=NCCCN3)nnn2-c2ccc(Cl)cc2)cc1`, the cell growth is 156 ± 57%. `O=C1c2cccc(NCCCNCCO)c2C(=O)c2cccc(NCCCNCCO)c21` displayed a cell growth of 57.9 ± 16%. Then `CC1CCCC(C(=O)/C(=C/c2cccc(Cl)c2)C(=O)C(=O)O)C1` (stereo not given), with 93.9 ± 27%; and `Cc1ccc(Nc2nc(C)c(C(/C=C/c3ccc(/C=C/C(=N\NC(=O)C[n+]4ccccc4)c4sc(Nc5ccc(C)cc5[N+](=O)[O-])nc4C)cc3)=N/NC(=O)C[n+]3ccccc3)s2)c([N+](=O)[O-])c1`, with 110 ± 11%. Then `O=C(Nc1ccc(Sc2ccc(N=Nc3c(O)c(S(=O)(=O)O)cc4cc(S(=O)(=O)O)ccc34)cc2)cc1)c1ccc(N=Nc2c(O)ccc3c(S(=O)(=O)O)cc(S(=O)(=O)O)cc23)cc1`, with 95.9 ± 9.6%. Next, `Cc1cc(Cl)cc2c1NC(=O)C2(O)C(C(=O)c1ccccc1)c1ccccc1` (stereo not given): 94.9 ± 12%; `Nc1ccn([C@@H]2C=C(CO)[C@@H](O)[C@H]2O)c(=O)n1`: 44.8 ± 5.1%; `CN(Cc1cnc2nc(N)nc(N)c2n1)c1ccc(C(=O)N[C@@H](CCC(=O)O)C(=O)O)cc1`: 96.7 ± 31%.

In turn, `COc1cccc2c1C(=O)c1c(O)c3c(c(O)c1C2=O)C[C@@](O)(C(C)=O)C[C@@H]3O[C@@H]1C[C@@H](N(C)C)[C@@H](O)[C@@H](C)O1` displayed a cell growth of 26.5 ± 25%.

For the molecule `Cc1ccc2[c](c1)[Sn]([c]1ccccc1)([c]1ccccc1)[c]1cc(C)ccc1N2C`, the cell growth was determined as 87.8 ± 12%. As for `NCCCNCCCCNCCCN`, the cell growth was determined as 141 ± 34%. Next, `CCN(CC)C(=S)S`: 61.6 ± 19%. Then `O=S(=O)(O)c1cc(N=Nc2cc(S(=O)(=O)O)c3ccccc3c2O)ccc1/C=C/c1ccc(N=Nc2cc(S(=O)(=O)O)c3ccccc3c2O)cc1S(=O)(=O)O`, with 110 ± 24%; and `O=C1c2cccc(O)c2C(=O)c2c(O)cccc21`, with 68.8 ± 19%.

As to `CCCCCCCCCCCCCCCCOCC(O)CO` (stereo not given), the cell growth worked out at 126 ± 28%.

As to `COC(=O)c1ccc(NCc2cc(O)ccc2O)cc1`, the cell growth amounted to 108 ± 12%. `CC1OC(CC(=O)O)CC2=C1C(=O)c1c(O)cccc1C2=O` (stereo not given) displayed a cell growth of 130 ± 42%. With `CN1C(Cl)=NS(=O)(=O)c2ccccc21`, the cell growth came out at 99.9 ± 12%. Next, `CO[C@@H]1C[C@](C)(O)Cc2cc3c(c(O)c21)C(=O)c1c(O)cc2c(c1C3=O)O[C@@H]1O[C@@]2(C)[C@H](O)[C@@H](N(C)C)[C@@H]1O`: 37.7 ± 42%. In turn, `CN(C)CCCN1c2ccc3ccccc3c2Sc2cccc(Cl)c21` registered a cell growth of 104 ± 19%. Turning to `CC(=O)OCc1c2ccccc2c(C)c2c1cc(F)c1ccccc12`, the cell growth came to 85.4 ± 9.4%. `COc1ccc(N=Cc2ccc(N(CCC#N)S(=O)(=O)c3ccccc3)cc2C)cc1` showed a cell growth of 80.6 ± 28%. As to `COC1/C=C/OC2(C)Oc3c(C)c(O)c4c(c3C2=O)C(=O)C=C(NC(=O)/C(C)=C\C=C\C(C)C(OC=O)C(C)C(O)C(C)C(OC(C)=O)C1C)C4=O` (stereo not given), the cell growth worked out at 66.6 ± 67%.

Values taken from the supplement of paper PMC3484114.
